# Source: PubChem BioAssay (NCATS)
# Inconclusive results are not listed. Unmarked numbers belong to inactive results. Activity calls are given as the source filed them. Calls follow the shape of the dose curve; as a rule, active = well fitted inhibition curve with a large enough effect; inconclusive = small, poorly fitted or top-dose-only effect; inactive = flat fitted curve, though single readings scatter.
# Test system: CP238
# Test: qHTS profiling for inhibitors of Plasmodium falciparum proliferation (AID 504749); also: nearly all actives have a fitted effect of over 60% in size;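 as to activity, negative = inhibition: 0% = DMSO vehicle and full inhibition = artemisinin control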
# Conditions: P. falciparum in erythrocytes, SYBR Green DNA, 72 h; series mostly up to 28.7 µM; activity, negative = inhibition: at the top concentration
# Procedure, shortened: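 Fluorescence of SYBR Green-bound parasite DNA, read at 485/535 nm, served as the growth measure. Infected erythrocytes were cultured with compound 72 h; artemisinin (0.29 uM) and DMSO wells defined the normalization range.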
# Potency is read from the fitted curve at half-maximal effect.
SMILES,"activity, negative = inhibition [%]",Potency
CCOC(=O)Cc1ccc(-c2ccccc2)cc1,-2.8,
O=c1n(CC2CO2)c(=O)n(CC2CO2)c(=O)n1CC1CO1 (stereo unspecified),-26.9,
C[C@H](CCC(=O)O)[C@H]1CC[C@H]2[C@@H]3CC[C@@H]4C[C@H](O)CC[C@]4(C)[C@H]3C[C@H](O)[C@]12C,6.61,
CNC(=O)c1c(I)c(C(=O)NCC(=O)Nc2c(I)c(C(=O)O)c(I)c(C(=O)NCCO)c2I)c(I)c(N(C)C(C)=O)c1I,-2.14,
S=C1SCN(Cc2ccccc2)CN1Cc1ccccc1,-0.419,
Nc1ccc(N=Nc2ccccc2)c(N)n1,2.9,
OC/C=C/c1ccccc1,2.35,
CN(C)CCC=C1c2ccccc2C(C)(C)c2ccccc21,-28.9,
O=C1c2ccccc2C(=O)C1c1ccc(Cl)cc1,5.69,
CC(=O)Oc1cccc2c1C(=O)c1c(OC(C)=O)cc(C(=O)O)cc1C2=O,-4.2,
CC[C@H]1OC(=O)[C@H](C)[C@@H](O[C@H]2C[C@@](C)(OC)[C@@H](O)[C@H](C)O2)C(C)[C@@H](O[C@@H]2O[C@H](C)C[C@H](N(C)C)[C@@H]2O)[C@](C)(OC)C[C@@H](C)C(=O)[C@H](C)[C@@H](O)[C@]1(C)O (stereo partly specified),-6.79,
O=C(c1cc2ccccc2o1)N1CCN(Cc2ccccc2)CC1,-29.1,
CCCCCCCCCCCCCCCCCC[N+](C)(C)CCC[Si](OC)(OC)OC,-2.21,
CC(=O)Nc1ccc(NC(=S)NC(=O)c2ccc(C(C)(C)C)cc2)cc1,-0.125,
CC(=O)Nc1c(I)c(C(=O)O)c(I)c(N(C)C(C)=O)c1I,-1.37,
c1ccc2c(c1)Sc1ccccc1N2CCN1CCCC1,,11.2 µM (active)
